# Compound activity: PubChem BioAssay, Sanford-Burnham Center for Chemical Genomics
# SENP7 block – SENP7 protease inhibitors, primary screen, biochemical, luminescence, uHTS | recombinant SENP7, Z-RLRGG-aminoluciferin luminescence, 40 min | inhibition, % at 5 µM | 330,000 compounds, 1.5% hits | AID 434973, 2010;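 active = inhibition above about 50% at the single test dose, limit read from the data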;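 note: plate controls were DMSO with enzyme for no effect and no enzyme buffer wells for full effect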
# Target sequence (Q9BQF6 706-1050 limits assumed): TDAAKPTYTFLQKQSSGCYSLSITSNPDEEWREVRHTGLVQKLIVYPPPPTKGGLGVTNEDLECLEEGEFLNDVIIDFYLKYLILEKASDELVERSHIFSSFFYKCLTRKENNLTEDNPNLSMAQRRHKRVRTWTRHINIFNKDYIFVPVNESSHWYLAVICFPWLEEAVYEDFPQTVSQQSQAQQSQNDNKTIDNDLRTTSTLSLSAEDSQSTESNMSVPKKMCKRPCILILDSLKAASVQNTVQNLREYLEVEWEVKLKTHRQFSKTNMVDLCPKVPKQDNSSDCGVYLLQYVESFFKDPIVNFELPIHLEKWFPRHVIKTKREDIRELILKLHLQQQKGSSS
# SENP8 block-1 – SENP8 protease inhibitors, primary screen, biochemical, luminescence | Sentrin-specific protease 8 (Homo sapiens), Q96LD8 | purified SENP8, Z-RLRGG-aminoluciferin cleavage | inhibition, % at 10 µM | 330,000 compounds, 1.2% hits; in the data active = inhibition above about 50%
# Target sequence (Q96LD8 whole entry, looked up): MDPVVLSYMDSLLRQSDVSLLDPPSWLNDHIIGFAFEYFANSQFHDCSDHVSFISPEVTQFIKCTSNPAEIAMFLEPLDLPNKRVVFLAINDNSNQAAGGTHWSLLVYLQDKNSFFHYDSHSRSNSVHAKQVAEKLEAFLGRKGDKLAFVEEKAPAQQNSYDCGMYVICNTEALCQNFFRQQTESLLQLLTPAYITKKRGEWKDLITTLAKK
# PPC-1+TRAIL kill – compounds killing PPC-1 cancer cells with TRAIL present, primary screen, TRAIL potentiator project, ATPLite luminescence, uHTS; PPC-1 cells + TRAIL, ATPLite viability luminescence; cell killing (% activity), % at 4 µM or 5 µM; 220,000 compounds, 0.41% hits;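 active = cell killing above 50% in the first pass at 4 µM, then a duplicate retest at 5 µM averaging 50% or more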;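 note: plate controls were cells with TRAIL plus DMSO for no effect and medium-only wells lacking cells for full effect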
# SENP6 block – SENP6 protease inhibitors, primary screen, biochemical, luminescence, uHTS; Sentrin-specific protease 6 (Homo sapiens), Q9GZR1; Recombinant SENP6 catalytic domain, aminoluciferin luminescence; inhibition, % at 10 µM; 330,000 compounds, 1.8% hits; AID 2599, 2010;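 active = inhibition above about 50% at the single tested dose, limit read from the data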;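 note: plate controls were DMSO wells with enzyme for no effect and DMSO wells lacking enzyme for full effect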
# TRAIL sens C8 – viability loss with TRAIL in NB7+C8 cells, primary screen, TRAIL sensitizer project, cell-based, ATPlite luminescence. inhibition (viability loss, TRAIL sensitization), % at 10 µM. 360,000 compounds, 1% hits. AID 624354, 2012;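 active = compounds causing at least 50% loss of cell viability in the single-dose screen, relative to plate controls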
# SENP8 block-2 – human SENP8 protease inhibitors, primary screen, biochemical, fluorescence, Nedd8 protein substrate, uHTS. recombinant SENP8. inhibition, % at 20 µM. 360,000 compounds, 0.64% hits. Sentrin-specific protease 8 (Homo sapiens), Q96LD8; in the data active = inhibition mostly above about 40%, no sharp cut-off; inactive = mostly below about 27%
# Numbers without * were called inactive; i = inactive; · = no result shown. Compounds with a hit are over-represented: about 3% of the library has one in this group of screens.
SMILES,SENP7 block,SENP8 block-1,PPC-1+TRAIL kill,SENP6 block,TRAIL sens C8,SENP8 block-2
COc1ccc(NS(=O)(=O)c2ccc(N/N=C(\C)c3ccncc3)c([N+](=O)[O-])c2)cc1,6.3,-1.2,54.5*,9.9,30.8,37.7
CCn1cc(C(=O)NCCCOC(C)C)c(=O)c2cc(S(=O)(=O)N3CCOCC3)ccc21,5.9,4.6,·,-12.4,2.3,15.4
Cc1ccc(NC(=O)c2cc(-c3ccco3)on2)cc1,19.0,-1.3,3.1,1.9,-9.9,-12.0
CN(C)C(/C=C/Nc1ccc(F)cc1)=C(C#N)C#N,-3.2,5.1,-3.9,-2.3,-3.6,7.1
COc1ccc(-c2cccc(NC(=O)COc3ccc(Cl)cc3)c2)nn1,2.4,-14.0,·,-3.2,1.1,15.3
Cc1ccc2nc(NC(=O)Cc3cccs3)sc2c1,54.3*,36.5,23.2,63.0*,21.9,-1.2
CCOC(=O)N1CCN(C(=O)c2ccc3c(c2)sc2nc(-c4ccc(OC)cc4)cn23)CC1,2.4,-1.9,-9.1,-1.6,-0.6,-165.6
Cc1ccccc1NC(=O)c1cccc(C(=O)Nc2ccccc2C)n1,-3.0,-2.7,·,2.0,-7.7,12.3
O=c1oc(-c2cc3ccccc3o2)nc2sc3c(c12)CCCC3,-7.4,0.0,11.3,-23.0,-4.1,-122.6
CN1CCN(Cc2nc3ccccc3c(=O)n2Cc2nc(-c3cccc([N+](=O)[O-])c3)cs2)CC1,-5.4,-7.5,14.0,1.7,20.5,17.8
Nc1ccc(-c2nc3ncccc3o2)c(Cl)c1,-4.9,1.5,22.1,-20.3,53.3*,-370.3
CC1=NN(c2nc(-c3ccc(C)cc3)cs2)C(=O)C1N=Nc1ccc2ccccc2c1 (configuration not stated),4.9,-2.4,9.6,11.5,33.6,54.7*
CC1(C(=O)NS(=O)(=O)c2ccccc2Cl)CCN1C(=O)CCC1CCCC1 (configuration not stated),·,·,·,·,-23.1,13.9
CC1(C)C2CC=C(/C=N/NC(=O)c3ccccc3Br)C1C2 (configuration not stated),-7.1,4.0,19.3,2.3,-6.9,4.8
O=C(N/N=C/c1cccnc1)c1[nH]ncc1Br,26.1,1.3,5.5,-9.2,9.9,-1.4
O=C(CSc1nnc2c(n1)[nH]c1ccccc12)Nc1nncs1,-8.7,-3.1,·,-25.8,9.1,-5.8
O=C(N/N=C/c1cc(Br)ccc1O)c1ccccc1Cl,-4.7,-13.0,42.9,-6.7,56.1*,6.4
O=C(/C(=C/c1ccc(Cl)cc1)c1nc2ccccc2[nH]1)c1ccccc1,3.3,3.5,23.9,-17.1,77.9*,-48.7
COCCNC(=O)/C(C#N)=C/c1cc(C)n(-c2ccc(C)cc2)c1C,3.7,23.5,47.9,31.6,62.1*,-195.1
CCOC(=O)c1ccc(N/C=C\C(=O)c2cccc(OC)c2)cc1,86.3*,66.4*,25.9,-5.3,10.9,-258.9
CCCCOCCCNC(=O)C[C@@H]1C[C@@]2(C(=O)OC)CCCCC=C2N(Cc2cccc3ccccc23)C1=O,·,·,·,·,9.6,6.8
COc1ccc(CNC(=O)C2Cc3c(-c4ccccc4Oc4ccccc4)ccnc3O2)cc1OC (configuration not stated),·,·,·,·,-14.7,26.7
COc1cccc(-c2noc(-c3ccc(Br)o3)n2)c1,72.6*,56.8*,20.0,1.7,15.8,12.7
O=c1c2ccccc2sc2c(CO)ccc(NCCN3CCCCC3)c12,·,·,·,·,5.3,41.0*
CCOc1ccc2nc(N3C(=O)CNC3=S)sc2c1,25.7,20.0,42.3,38.9,59.4*,1.2
SMILES,SENP7 block,SENP8 block-1,PPC-1+TRAIL kill,SENP6 block,TRAIL sens C8,SENP8 block-2
CCCCCCC[N+](CC)(CC)CCCCc1ccc(Cl)cc1,4.2,1.4,·,5.5,56.6*,11.9
CCOC(=O)c1c(C)[nH]c(N=Nc2ccccc2Cl)c1C,30.8,16.6,24.0,-1.7,-9.1,34.9
O=C(Nc1ccccc1F)c1cc(S(=O)(=O)N2CCOCC2)cs1,-8.8,-1.4,·,-7.8,-28.4,9.5
O=C(CCl)N1N=C(c2cccs2)CC1c1ccco1 (configuration not stated),-2.3,-2.5,8.4,6.2,90.7*,-82.4
O=[N+]([O-])c1cc(C(F)(F)F)ccc1N1CCN(S(=O)(=O)c2ccc3ccccc3c2)CC1,0.4,-2.3,4.5,-10.1,15.5,40.0*
O=C(/C=C/c1ccc(Cl)cc1Cl)Nc1ccncc1,43.4,55.8*,10.7,78.2*,26.6,15.0
O=C(CCl)N1N=C(c2ccco2)CC1c1cccs1 (configuration not stated),·,·,4.7,·,91.8*,9.4
CCOC(=O)[C@@H](NC(=O)/C=C/[C@H]1O[C@@H](n2ccc(=O)[nH]c2=O)[C@H](O)[C@@H]1O)C(C)C,·,·,·,·,-11.5,12.5
CCc1nnc(NC(=O)CSc2nc3c(cc2C#N)CCCC3)s1,-2.4,1.5,-35.1,-5.8,58.1*,-389.8
CCC(C)(C)C1CCc2[nH]nc(C(=O)N/N=C(\C)c3ccco3)c2C1 (configuration not stated),39.1,46.0,21.8,58.0*,32.2,26.2
CC(C)CCN1CCNC(=O)C1CC(=O)N(C)CCCN1CCOCC1 (configuration not stated),11.0,0.8,·,-13.3,-14.3,-9.0
CCOC(=O)c1sc2ccccc2c1OC(=O)c1ccc(C)cc1,-9.7,-5.9,-6.5,-1.8,9.3,6.9
COc1ccc(C(=O)/C=C/c2ccc(N3CCCCC3)c([N+](=O)[O-])c2)c(OC)c1,·,·,6.4,·,17.4,41.0*
O=C(O)c1ccc(N/N=C/c2ccc3nccnc3c2)cc1,100.5*,97.1*,23.4,98.0*,27.2,16.0
CC(C)(CC(=O)O)CC(=O)Nc1cc(C(F)(F)F)cc(C(F)(F)F)c1,0.9,-2.8,2.9,-11.3,-7.2,13.3
COc1ccc(/C=C2\CC/C(=C\c3ccc(OC)c(OC)c3)C2=O)cc1OC,-4.2,-1.5,38.6,3.5,63.6*,22.6
COC(=O)/C=C1\OCc2cc(OCc3ccccc3)ccc21,·,·,·,·,-2.3,5.2
O=C(Oc1ccc[nH]c1=O)c1cc([N+](=O)[O-])cc([N+](=O)[O-])c1,43.3,65.9*,8.9,88.2*,3.0,31.9
O=C(O)COc1ccccc1/C=N/NC(=O)CSc1nnc(-c2ccc(Cl)cc2)n1C1CCCCC1,2.2,-3.4,-4.5,-1.1,-6.9,-15.2
O=C(NCC(c1cccs1)N1CCOCC1)c1cc2ccccc2oc1=O (configuration not stated),4.9,3.5,·,2.0,-11.3,-71.3
Cc1cc(Cl)ccc1NC(=O)CCC(=O)N/N=C/c1cc([N+](=O)[O-])ccc1O,-3.2,2.0,1.0,9.5,-1.0,17.1
Cc1ccc2nc(-c3ccc(NC(=O)C(C)Sc4nncs4)cc3)sc2c1 (configuration not stated),37.3,4.7,·,-6.6,51.5*,i
CC(=O)N1CCN(c2ccccc2NC(=O)c2ccco2)CC1,-1.5,-2.5,·,-9.1,-7.3,4.7
COc1ccc(NC(=O)c2cccc3c2C(=O)c2ccc(-c4ccc(F)cc4OCc4ccccc4)cc2S3(=O)=O)cc1,4.7,3.1,·,-4.6,59.0*,14.9
COc1ccc(-c2cc3nc(C)cc(-c4ccc(OC)cc4)n3n2)cc1,-14.1,-4.3,·,-17.9,4.7,-302.6
